Compounds without any hit were thinned out: in the full panel of roughly 83,000, 20% have a hit.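 96-well plates, one dose, 48 hours. Percent growth reported; active if below 10.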 Unmarked numbers belong to inactive results. The source made the active and inactive calls.
Tests used:
Test in all cases: NCI-60 one-dose screen, 48 h (100 = growth as untreated, 0 = no growth, -100 = all killed)
Details in all cases: 10 µM unless noted
[1] = test system: SR leukemia
[2] = test system: RPMI-8226 leukemia
[3] = test system: OVCAR-8 ovarian
[4] = test system: OVCAR-5 ovarian
[5] = test system: SK-OV-3 ovarian
[6] = test system: OVCAR-3 ovarian
[7] = test system: HS 578T breast
[8] = test system: NCI/ADR-RES ovarian
[9] = test system: T-47D breast
[10] = test system: BT-549 breast
[11] = test system: MDA-MB-435 melanoma
[12] = test system: SW-620 colon
[13] = test system: MCF7 breast
[14] = test system: HCT-116 colon
[15] = test system: HCC-2998 colon
[16] = test system: OVCAR-4 ovarian
[17] = test system: IGROV1 ovarian
[18] = test system: KM12 colon

SMILES	growth [1]	growth [2]	growth [3]	growth [4] [%]	growth [5] [%]	growth [6] [%]	growth [7]	growth [8]	growth [9]	growth [10] [%]	growth [11]	growth [12]	growth [13]	growth [14]	growth [15] [%]	growth [16]	growth [17]	growth [18] [%]
Cn1cc(-c2nnc(N)nc2-c2cn(C)c3ccc(F)cc23)c2cc(F)ccc21	85.6%	106%	89.6%	103	112	103	90.8%	99.8%	69.1%	99.8	101%	102%	87.2%	92.7%	104			
CCOC(=O)C1=C(C)N=C2Sc3ccccc3N2C1c1ccccc1 (centres undefined)	83.8%	73.4%	96.6%		125	98.4	93.5%	82.3%	76.6%	92.2	102%	92.2%	106%	65%	97.1	91.9%	77.3%	93.9
Cn1nc(Nc2ccccc2)c(C(=O)NN)c1N	107%	106%	97.5%	102	103		99.7%	93.9%	95.4%	129	105%	99.8%	89.7%	113%	107		95.4%	99.4
C=C(C)[C@@H]1CC[C@]2(C(=O)ON)CC[C@]3(C)[C@H](CC[C@@H]4[C@@]5(C)C/C(=C/c6ccc(Br)cc6)C(=O)C(C)(C)[C@@H]5CC[C@]43C)[C@@H]12	76.2%	62.2%	68.7%	86.5	98.6	78	88.2%	74.9%	49.4%	96.9	81.1%	81.7%	44.9%		82.9		90.4%	69.9
Cc1ccc(Cc2cnc(NC(=O)/C(C#N)=C/c3ccc(-c4ccc(Cl)cc4)o3)s2)cc1	85.9%	94.3%	97.9%	100	90.9			92.8%	64.7%	96.7	94.4%	93.9%	81.8%	88.9%	103		86.8%	90.4
CC1OC(O[C@@H]2[C@H](O)C(CO)OC(O[C@H]3COC(O[C@H]4CC[C@]5(C)[C@H]6CC[C@]78OC[C@@]9(CC[C@](C)(C=O)C[C@H]97)C(=O)C[C@@]8(C)[C@]6(C)CC[C@H]5C4(C)C)[C@@H](O)[C@@H]3O)[C@H]2OC2OC[C@@H](O)[C@@H](O)[C@@H]2O)[C@@H](O)[C@@H](O)[C@H]1O (some centres undefined)	8.86% (active)	101%	91.9%	110	86.8	105	103%	95.2%	81.3%	104	105%	104%	87.7%	89.1%			94.8%	97
COc1ccc(NC2=C(Cl)C(=O)C(C)=C(C)C2=O)cc1	20.6%	68.8%	51.8%	103		101	95.1%	93.9%	-2.17% (active)	110	106%	94.3%	75.9%	63.4%	101	-98.7% (active)	-49.1% (active)	72.3
Cn1cc2c(c1)-c1c(sc3nc(-c4ccc(NC(=O)Nc5cc(C(C)(C)C)on5)cc4)cn13)CC2	9.8% (active)	-7.75% (active)	53.8%	74.8	49.3		-0.139% (active)	52.8%	30.2%	71.3	51.9%	73%	15.6%	39%	63.1		66.7%	21.7
COc1cc(NC2=C(Cl)C(=O)c3nc(C)ccc3C2=O)cc(OC)c1	-3.19% (active)	-39.7% (active)	-0.815% (active)	22	93.8		-32.8% (active)	-1.26% (active)	-56% (active)	24.1	-87.4% (active)	-90.2% (active)	-51.7% (active)	-97.8% (active)	14.4		-23.1% (active)	39.3
